# In PubChem BioAssay:
# Values without a mark were called inactive. The rule behind the calls is not given here.
# Target: Pantothenate synthetase (Mycobacterium tuberculosis (strain ATCC 25618 / H37Rv)) (UniProt P9WIL5)
# Experiment: Coupled enzyme confirmation of inhibitors against recombinant Mtb PanC (AID 375);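 note: 0% = full reaction with vehicle and 100% = no enzyme background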
# Details: coupled enzyme assay; at 10 µM, active compounds read high
# Pantothenate synthetase (Mycobacterium tuberculosis (strain ATCC 25618 / H37Rv)), sequence (P9WIL5 whole entry, looked up): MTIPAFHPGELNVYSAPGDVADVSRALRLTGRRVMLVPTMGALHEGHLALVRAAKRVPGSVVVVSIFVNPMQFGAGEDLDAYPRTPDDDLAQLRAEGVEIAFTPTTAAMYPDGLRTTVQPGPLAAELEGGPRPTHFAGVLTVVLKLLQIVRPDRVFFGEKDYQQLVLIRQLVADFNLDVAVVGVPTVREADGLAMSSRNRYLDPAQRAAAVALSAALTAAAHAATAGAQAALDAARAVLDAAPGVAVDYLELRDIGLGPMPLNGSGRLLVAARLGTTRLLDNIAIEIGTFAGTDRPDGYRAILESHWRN
row,SMILES,inhibition
1,CN(C)c1ccc(C=Nc2ccc(N(C)C)cc2)cc1,0%
2,COc1ccccc1CN1CCCC(C(=O)N(C)Cc2ccccc2)C1 (stereo not given),0%
3,CCn1nnnc1SCC(=O)N1c2ccccc2CCc2ccccc21,1%
4,Cc1ccccc1N1CC(c2nc3ccccc3[nH]2)CC1=O (stereo not given),0%
5,COCCN(Cc1cc2cc3c(cc2n2nnnc12)OCO3)C(=O)c1ccccc1F,2%
6,COc1cccc(NC(=O)N2CCC(N3CCCCC3)CC2)c1,0%
7,Cc1ccccc1Nc1nc(N)nc(CSCc2c(C)noc2C)n1,0%
8,COc1nc(OC)nc(N2CCC(C(=O)NC3CCCCCC3)CC2)n1,11%
9,CC(=O)c1cc(-c2ccccc2)n(CC(=O)N2CCN(C3CCCC3)CC2)c1C,11%
10,Cc1ccc(-c2nnn(CC(=O)N(Cc3cccs3)C(C(=O)NC(C)(C)C)c3ccc(C)o3)n2)o1 (stereo not given),0%
11,COc1ccc(C(C)(C)C)cc1NC(=O)Nc1ccc2c(c1)OCO2,5%
12,COc1ccc2nc(NC(=O)c3ccoc3C)sc2c1,0%
13,Cc1nnc2ccc(N3CCN(c4cccc(C(F)(F)F)c4)CC3)nn12,0%
14,CCN(CC)CCCN1C(=O)C(O)=C(C(C)=O)C1c1cccc(OC)c1 (stereo not given),0%
15,CCN(Cc1nc2cc(OC)c(OC)cc2c(=O)[nH]1)C(=O)c1ccc(S(=O)(=O)N(C)C)cc1,0%
16,Cc1ccc(-n2ncc3c(Nc4c(C)n(C)n(-c5ccccc5)c4=O)ncnc32)c(C)c1,10%
17,O=C(CCCN1C(=O)c2ccccc2C1=O)Oc1ccc(F)cc1,1%
18,c1cc2c(cc1Cn1cnnn1)OCO2,0%
19,OCCn1c(-c2ccc3c(c2)OCO3)csc1=Nc1ccccc1,1%
20,CCSCc1nnc(SCC(=O)Nc2cccc(SC)c2)n1C,4%

row,SMILES,inhibition
1,Cc1ccc(-n2ncc3c(=O)[nH]c(SC(C)C)nc32)cc1,0%
2,Cc1cc(NC(=O)c2cccc(S(=O)(=O)N3CC(c4ccccc4)CC3=O)c2)no1 (stereo not given),2%
3,c1ccc(Oc2ccc(-n3cnnn3)cc2)cc1,3%
4,Cc1c(C(=O)N2CCOCC2)oc2ccc(S(=O)(=O)N3CCCC3)cc12,0%
5,CCCn1c(NC(=O)C2COc3ccccc3O2)nc2ccccc21 (stereo not given),0%
6,Cc1cc(NC(=O)CCC(=O)N(CCc2ccccc2)C(C(=O)NC2CCCC2)c2ccco2)no1 (stereo not given),7%
7,O=C(C1CCCO1)N1CCN(Cc2nc3ccccc3c(=O)[nH]2)CC1 (stereo not given),0%
8,c1ccc(Cn2ncc3c2ncn2c(-c4ccncc4)nnc32)cc1,0%
9,CC(=O)OC1c2ccccc2C(=O)N1Cc1ccccc1Cl (stereo not given),0%
10,C=CCOc1ccc(C2/C(=C(\O)c3c(C)[nH]c(C(=O)OC)c3C)C(=O)C(=O)N2CCN(C)C)cc1 (stereo not given),0%
11,O=C(CCCCCN1C(=O)CCC1=O)NCc1ccccc1,11%
12,COC(=O)c1ccc(NC(=O)CN2C(=O)CSC2=O)cc1,5%
13,CCOC(=O)c1cc2cc(F)ccc2nc1C,1%
14,CCCCNC(=O)CSc1nc2ccc(N3CCOCC3)cc2c(=O)n1CCc1ccccc1,15%
15,COc1ccc(CNC(=O)c2cnc3n(c2=O)CCS3)cc1,0%
16,CC1=C(/C=C/C(C)=C/C=C/C(C)=C/C(=O)O)C(C)(C)CCC1,0%
17,COc1ccc2c(c1)c(CC(=O)OCC(=O)O)c(C)n2C(=O)c1ccc(Cl)cc1,0%
18,Nn1c(SCc2csc(-c3ccccc3)n2)nnc1-c1cccs1,0%
19,O=C(CN1CCCC1)Nc1ccc(NC(=O)Nc2ccccc2)cc1,0%
20,Cc1ccc(-c2nn(-c3ccccc3)cc2CN(Cc2ccccc2)C(=O)CCC(=O)O)o1,8%
